HP1b binding inh: HTS for Inhibitors of HP1-beta Chromodomain Interactions with Methylated Histone Tails; Chromobox protein homolog 1 (Homo sapiens), P83916; AlphaScreen HP1-beta / biotin-H3K9me3 peptide binding; Potency, µM (titrated, usually from 114 µM), inactives show top-dose activity change, negative = inhibition, hits mostly inhibitors; 0.56% of 390,000 active; AID 540317, 2011; note: nearly all actives have a fitted effect of over 70% in size
Target sequence (P83916 whole entry, looked up): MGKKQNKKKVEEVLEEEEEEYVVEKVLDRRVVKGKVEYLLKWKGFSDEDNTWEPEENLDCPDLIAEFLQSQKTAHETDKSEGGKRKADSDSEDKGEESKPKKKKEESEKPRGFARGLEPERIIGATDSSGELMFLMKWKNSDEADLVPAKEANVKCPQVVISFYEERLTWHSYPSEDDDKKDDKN
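HP1-beta protein (50 nM final) preincubated 30 min at room temperature with biotinylated H3(1-18)K9me3 peptide (50 nM) in PBS pH 7.4, 0.01% Tween-20, then compound added for 30 min. AlphaScreen streptavidin donor/nickel chelate acceptor beads (10 ug/mL final), 30 min dark, luminescence read.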
PLK1 PBD inh: qHTS for Inhibitors of PLK1-PDB (polo-like kinase 1 - polo-box domain): Primary Screen; Potency, µM, for inactives: max response, negative = inhibition, usual class: inhibitors; Plk1 PBD binding of FITC phosphopeptide, fluorescence polarization; 2.8% of 360,000 active; Serine/threonine-protein kinase PLK1 (Homo sapiens), P53350; note: series mostly up to about 57 µM; % is set by controls: 0 for no effect and ±100 for the full control effect; nearly all actives have a fitted effect of over 65% in size
BAZ2B inh: qHTS Assay for Inhibitors of BAZ2B. Bromodomain adjacent to zinc finger domain protein 2B (Homo sapiens), Q9UIF8. AlphaScreen BAZ2B-H3K14Ac peptide displacement. Potency, µM (highest dose often 114 µM), inactives show at the top dose activity change, negative = inhibition, actives largely listed as inhibitors. 4.4% of 360,000 active; note: % is set by controls: 0 for no effect and ±100 for the full control effect; nearly all actives have a fitted effect of over 60% in size
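AlphaScreen displacement: compounds (up to 110uM) incubated 30 min at room temperature with a preformed 50 nM BAZ2B/50 nM biotinylated H3K14Ac peptide complex in PBS pH 7.4 with Tween-20. Donor and acceptor beads at 10 ug/mL final added, 20 min light-protected before reading.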
G9a inh: qHTS Assay for Inhibitors of Histone Lysine Methyltransferase G9a; 8.8% of 350,000 active; Potency, µM (titrated, usually from 102 µM), for inactives: top-dose activity, negative = inhibition, most hits filed as inhibitors; Histone-lysine N-methyltransferase EHMT2 (Homo sapiens), Q96KQ7; G9a H3K9 monomethylation, AlphaScreen, 2 h; note: % is set by controls: 0 for no effect and ±100 for the full control effect; nearly all actives have a fitted effect of over 75% in size
Target sequence (Q96KQ7 913-1193 limits assumed): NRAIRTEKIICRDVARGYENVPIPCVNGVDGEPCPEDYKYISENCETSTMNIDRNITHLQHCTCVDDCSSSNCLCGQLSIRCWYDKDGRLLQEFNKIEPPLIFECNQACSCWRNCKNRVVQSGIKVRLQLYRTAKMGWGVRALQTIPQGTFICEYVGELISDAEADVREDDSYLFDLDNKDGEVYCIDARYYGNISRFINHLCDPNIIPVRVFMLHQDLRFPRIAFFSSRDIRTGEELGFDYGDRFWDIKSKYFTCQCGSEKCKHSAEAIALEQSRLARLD
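AlphaScreen read-out: biotin-H3K9 peptide (500 nM) methylation by 20 nM enzyme with 20 uM SAM, 2 h at room temperature after 15 min compound preincubation; anti-monomethyl H3K9 antibody plus donor/acceptor beads, 10 min dark.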
Sfp inh: qHTS Assay for Inhibitors of Bacillus subtilis Sfp phosphopantetheinyl transferase (PPTase); 3.5% of 310,000 active; Biochemical Sfp PPTase activity, qHTS; 4'-phosphopantetheinyl transferase ffp (Bacillus subtilis), Q9F4F7; Potency, µM, for inactives: largest response in the series, negative = inhibition, hits mostly inhibitors;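 note: the enzyme is Sfp with the accession as filed and its product quenches rhodamine fluorescence; 0% = enzyme reaction without inhibitor and -100% = no enzyme wells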
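After 15 min at room temperature with compound, 15 nM Sfp received 5 uM rhodamine-CoA plus 12.5 uM BHQ-2-ybbR (50 mM Hepes pH 7.6, 10 mM MgCl2). Rate came from the fluorescence difference over 30 min, ex 525/em 598 nm.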
JMJD2A Tudor inh: qHTS Assay for Inhibitors of JMJD2A-Tudor Domain | AlphaScreen JMJD2A-Tudor / H3K4me3 peptide binding | Potency, µM (titrated, usually from 114 µM), inactives show top-dose activity change, negative = inhibition, hits mostly inhibitors | 4.4% of 390,000 active | AID 504339, 2011; note: % is set by controls: 0 for no effect and ±100 for the full control effect; nearly all actives have a fitted effect of over 50% in size
* hit, by the source's call; [ ] = another dose, or the depositor's remark. Hits are enriched below; roughly 12% of the tested compounds scored in any of these assays. Calls come from the whole dose curve; as a rule, active = well fitted curve in the direction sought with a large enough effect; inconclusive = small, poorly fitted or top-dose-only effect, or another doubt; inactive = no such curve, though single readings can be large; an effect the other way counts as inactive or inconclusive. Potency is the fitted concentration of half-maximal effect.

`CC(=O)c1cc(-c2ccccc2)n(CCC(=O)Nc2ccc(C)cc2C)c1C` gave HP1b binding inh 14.6%, BAZ2B inh -3.7%, G9a inh 3.0%[59 µM] and JMJD2A Tudor inh -5.1%.
Cc1cc(C)n(C(=O)/C=C/c2cccs2)n1 was read as HP1b binding inh 79.7%, PLK1 PBD inh -6.2%, BAZ2B inh 56.2µM*, G9a inh -6.8%[12.7 µM], Sfp inh -3.9% and JMJD2A Tudor inh 27.0%.
Screening CC1Oc2ccccc2C=C1/C=N/Nc1ccc(C(=O)O)cc1 (configuration not stated) returned HP1b binding inh -13.7%, PLK1 PBD inh 23.8µM*, BAZ2B inh -30.4%, G9a inh inconclusive, Sfp inh 2.7% and JMJD2A Tudor inh -10.3%[11.4 µM].
For COc1ccc(-c2csc(NC(=O)c3ccccc3NS(=O)(=O)c3ccc(F)c(F)c3)n2)cc1 the results were HP1b binding inh inconclusive, PLK1 PBD inh 21.2µM*, BAZ2B inh 44.7µM*, G9a inh -36.7%[12.7 µM], Sfp inh -5.2% and JMJD2A Tudor inh 56.2µM*.
`CC(C)[C@H](NC(=O)c1ccccc1)C(=O)OCC(=O)Nc1sccc1C(N)=O` gave HP1b binding inh 10.0%, PLK1 PBD inh -16.1% and JMJD2A Tudor inh -23.4%.
Screening CN(C)c1nc(=NCc2cccs2)ss1 returned HP1b binding inh 18.8%, PLK1 PBD inh 5.32µM* and JMJD2A Tudor inh inconclusive.
`O=C(O)CCc1nnc2cnc3ccccc3n12` gave HP1b binding inh 39.3%, BAZ2B inh -10.8%, G9a inh -20.0%[59 µM] and JMJD2A Tudor inh -8.2%.
`Nc1nnc(CSCc2ccc(Cl)cc2Cl)s1` gave HP1b binding inh 8.7%, PLK1 PBD inh 18.9µM*, BAZ2B inh 3.8%, G9a inh inconclusive, Sfp inh 14.8% and JMJD2A Tudor inh -4.3%.
COCCNC(=O)CN(C(=O)CCC(=O)Nc1cc(C)on1)c1cccc(C)c1C was read as HP1b binding inh -10.6%, PLK1 PBD inh inconclusive, BAZ2B inh -5.1%, G9a inh inconclusive, Sfp inh 13.4% and JMJD2A Tudor inh 79.4µM*.
`C[C@H](NC(=O)Cc1cc(F)cc(F)c1)C(=O)N[C@@H](C(=O)OC(C)(C)C)c1ccccc1` gave Sfp inh 9.3%.
Screening Cc1ccc(C(=O)NC(=S)NNC(=O)CCN2CCOCC2)cc1 returned HP1b binding inh 52.1%, PLK1 PBD inh -18.5%, BAZ2B inh 56.2µM*, G9a inh 8.91µM*, Sfp inh -29.8% and JMJD2A Tudor inh -18.6%.
For COc1ccc(Nc2nc(NCc3ccco3)nc(N/N=C/c3ccc(O)cc3)n2)cc1 the results were HP1b binding inh -15.2%, PLK1 PBD inh -2.2%, BAZ2B inh 22.4µM*, G9a inh inconclusive, Sfp inh 3.6% and JMJD2A Tudor inh inconclusive.
For COc1ccc(OC)c(S(=O)(=O)Nc2cccc(-c3ccc(N4CCCCCC4)nn3)c2)c1 the results were HP1b binding inh 1.9%[57 µM], PLK1 PBD inh -10.0%, BAZ2B inh -19.2%, G9a inh 20.5%, Sfp inh 8.1% and JMJD2A Tudor inh -30.6%.
For COc1ccccc1-c1noc(-c2cc(OC)c(OC)c(OC)c2)n1 the results were HP1b binding inh inconclusive, PLK1 PBD inh 8.44µM*, BAZ2B inh -5.9%, G9a inh -1.2%[59 µM], Sfp inh -15.9% and JMJD2A Tudor inh inconclusive.
O=C(CSc1nnc(-c2ccc(Br)o2)n1Cc1ccccc1)c1ccccc1F was read as HP1b binding inh 18.9%, PLK1 PBD inh -20.5%, BAZ2B inh inconclusive, G9a inh 4.47µM*, Sfp inh 35.5µM* and JMJD2A Tudor inh inconclusive.
Cc1ccc(-c2n[nH]c(=S)n2/N=C\c2ccco2)cc1 was read as HP1b binding inh 7.5%, PLK1 PBD inh -5.4%, BAZ2B inh -8.8%, G9a inh 0.891µM*, Sfp inh inconclusive and JMJD2A Tudor inh 25.1µM*.
For COc1cc(/C=C(\C#N)C(=O)Nc2ccccc2)ccc1OCCN1CCOCC1 the results were HP1b binding inh 23.7%, PLK1 PBD inh -16.0%, BAZ2B inh -7.7%, Sfp inh 0.3% and JMJD2A Tudor inh -18.8%.
Screening O=C(O)c1ccccc1-c1ccc(/C=C2\SC(=O)N(c3ccccc3)C2=O)o1 returned HP1b binding inh 14.6%, PLK1 PBD inh -12.5%, BAZ2B inh inconclusive, G9a inh 7.08µM*, Sfp inh -14.9% and JMJD2A Tudor inh -15.0%.
S=c1[nH]nc(-c2cccnc2)n1/N=C/c1ccco1 was read as HP1b binding inh 34.8%, PLK1 PBD inh -7.7%, BAZ2B inh inconclusive, Sfp inh 39.8µM* and JMJD2A Tudor inh 25.1µM*.
Cc1cc2c(s1)c1c(C)nn(Cc3ccccc3F)c(=O)c1n2C was read as BAZ2B inh 6.0% and G9a inh 9.0%[12.7 µM].
For O=C(CCl)c1ccc2[nH]c(=O)oc2c1 the results were HP1b binding inh 47.1%, PLK1 PBD inh 7.52µM*, BAZ2B inh inconclusive, G9a inh 44.7µM*, Sfp inh -14.7% and JMJD2A Tudor inh -23.2%.
COc1ccc(-c2csc(/C(C#N)=C\c3ccc(OC)c([N+](=O)[O-])c3)n2)cc1 was read as HP1b binding inh 36.3%, PLK1 PBD inh -5.2%, BAZ2B inh 3.6%, G9a inh 13.2%[59 µM], Sfp inh 2.3% and JMJD2A Tudor inh 6.0%.
O=c1cc(-c2cc3ccccc3oc2=O)c2ccc(O)cc2o1 was read as Sfp inh -12.4%.

Compound activity from PubChem.
